For orientation: inhibition means the relative decrease from the control value, in per cent.

Values joined by “and” are separate entries in the source; they are usually repeats but may differ in a detail not shown here. Identical values can stand only once. Active and inactive are the calls of the source.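 The calls were made as follows, unless noted: active = thallium flux through the channel raised or lowered by more than 3 SD from vehicle-only wells, actives on both sides; inactive = the rest.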

We go through five compounds from PubChem BioAssay.

Assay [1] is described as follows: stimulators of nuclear beta-catenin in C2C12, primary screen, imaging, WNT3A-conditioned medium, mouse C2C12, NPC library (AID 1117326; in the data active = nuclear beta-catenin stimulation mostly above about 4.2%, no sharp cut-off; inactive = mostly below about 10%). To be noted: stronger effect = higher value.
Assay [2] can be described thus: stimulators of insulin release from INS-1E, primary screen, cell-based, 5 mM glucose, NPC library (AID 1117329;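 active = compound raises insulin release from rat beta cells at 5 mM glucose, no numeric limit stated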). To be noted: rat INS-1E insulin secretion, at 10 µM, stronger effect = higher value.
Assay [3] can be described thus: growth inhibition of GSK3B-pretreated HCT116 cells – cell-based, CellTiter-Glo, 0.2 to 20 µM (AID 1117336;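 active = compounds lowering colon cancer cell viability after pretreatment blocking the GSK3B kinase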). To be noted: HCT116 viability after GSK3B inhibitor, at 20 µM, stronger effect = higher value.
Assay [4] in a line: inhibition of endothelial tube formation, primary screen, imaging, VEGF stimulated, CD31 staining, tube area, NPC library (AID 1117340;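 active = compound that reduces growth-factor-driven endothelial tube area in a mixed cell culture, no cutoff stated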). The note with it: VEGF-stimulated ADSC/ECFC co-culture, at 10 µM, stronger effect = higher value.
Assay [5] is described as follows: glucagon-like peptide 1 release enhancers, primary assay, NCI-H716 cell line, NPC library (AID 1117341;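 active = compound raises GLP1 secretion from the human gut endocrine cells, with no numeric limit stated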). To be noted: NCI-H716 cells, at 10 µM, stronger effect = higher value.
Assay [6] can be described thus: HCT116 colon cancer cell growth inhibition, primary screen, CellTiter-Glo luminescence, NPC library (AID 1117342;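 active = compounds that lower survival of HCT116 colon cancer cells in the luminescence readout, no numeric limit stated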). The note with it: at 20 µM (top of the series).
A short description of assay [7]: CellTiter-Glo luminescent readout of SW480 viability loss, NPC library primary (AID 1117343;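 active = compounds that lower viability of the colon cancer cells in the luminescence readout, with no numeric limit stated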). To be noted: CellTiter-Glo luminescence; at 20 µM (top of the series). A general note: Cellular ATP, detected with luciferase, serves as a proxy for viable cell number.
Assay [8] can be described thus: decreased DLD-1 cellular survival, CellTiter-Glo luminescent readout, NPC compound collection, primary HTS (AID 1117346;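 active = compounds that lower survival of DLD-1 colon cancer cells in the luminescence readout, no cutoff given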). To be noted: DLD-1 viability, CellTiter-Glo luminescence; at 20 µM (top of the series).
Assay [9] concerns the target 6-phosphogluconate dehydrogenase, decarboxylating (Homo sapiens) (UniProt P52209). The experiment in a line: 6PGD enzyme inhibitors, primary screen, biochemical, human, recombinant enzyme, NADPH absorbance (AID 1159550;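 active = at least 20% inhibition of 6-phosphogluconate dehydrogenase activity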). The note with it: recombinant 6PGD, NADPH absorbance 341 nm; at 10 µM; stronger effect = higher value.
Assay [10] in a line: modulation of C. elegans fzo-1 (AID 1259413; call rule not given here;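 also: fzo-1 mutant C. elegans worms in liquid wells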). To be noted: C. elegans fzo-1 modulator screen, mean read-out; stronger effect = higher value.
A short description of assay [11]: differential killing of epithelial or mesenchymal cells, primary screen, imaging, PC-3E GFP, TEM4-18 mCherry, co-culture (AID 1345086;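 active = compounds killing one labelled cell type while sparing the other, by normalised counts and ratio limits, not self-fluorescent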;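 as to all read-outs here: cells exposed to compound for 72 h before imaging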;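 as to red/green cell ratio (normalised): normalised mesenchymal count divided by normalised epithelial count so high means epithelial killing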). The note with it: imaging cell counts, at 1 µM; for red/green cell ratio (normalised): actives lie on both sides, counts scaled to control wells, 1 = unselective.
A short description of assay [12]: sensitizers of A549 cells to miR-34 induction, primary screen, imaging, A549 dox-inducible miR-34, nuclei and caspase counts (AID 1347080;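 active = compounds whose cell count with miR-34 switched on is under 0.7 times the count with it off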). The note with it: A549 miR-34 inducible, Hoechst nuclei count, 48 h.
A short description of assay [13]: survival rescue of mitochondrial mutant cells in low glucose, primary screen, MELAS cybrids, Rieske KO mouse fibroblasts, CellTiter-Glo (AID 1508586;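 active = mean z-score across replicates of 1.96 or higher in either the MELAS or the Rieske mutant cell line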;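 also: z relative to plate mean and SD of compound and empty wells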).
For assay [14], the target named is NAD(+) hydrolase SARM1 (Homo sapiens) (UniProt Q6SZW1). As to the kind of experiment: SARM1 TIR NADase inhibitors, cell lysate, NAD-Glo luminescence (AID 1508614;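 active = compound whose remaining NAD level is above about 45 nM, limit read from the data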;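 also: higher remaining NAD means stronger inhibition of SARM1 NADase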). The note with it: SAM-TIR HEK293T lysate NADase, at 1 µM, stronger effect = higher value.
Chain of NAD(+) hydrolase SARM1 (Homo sapiens) (Q6SZW1 whole entry, looked up, the tested form may be a part): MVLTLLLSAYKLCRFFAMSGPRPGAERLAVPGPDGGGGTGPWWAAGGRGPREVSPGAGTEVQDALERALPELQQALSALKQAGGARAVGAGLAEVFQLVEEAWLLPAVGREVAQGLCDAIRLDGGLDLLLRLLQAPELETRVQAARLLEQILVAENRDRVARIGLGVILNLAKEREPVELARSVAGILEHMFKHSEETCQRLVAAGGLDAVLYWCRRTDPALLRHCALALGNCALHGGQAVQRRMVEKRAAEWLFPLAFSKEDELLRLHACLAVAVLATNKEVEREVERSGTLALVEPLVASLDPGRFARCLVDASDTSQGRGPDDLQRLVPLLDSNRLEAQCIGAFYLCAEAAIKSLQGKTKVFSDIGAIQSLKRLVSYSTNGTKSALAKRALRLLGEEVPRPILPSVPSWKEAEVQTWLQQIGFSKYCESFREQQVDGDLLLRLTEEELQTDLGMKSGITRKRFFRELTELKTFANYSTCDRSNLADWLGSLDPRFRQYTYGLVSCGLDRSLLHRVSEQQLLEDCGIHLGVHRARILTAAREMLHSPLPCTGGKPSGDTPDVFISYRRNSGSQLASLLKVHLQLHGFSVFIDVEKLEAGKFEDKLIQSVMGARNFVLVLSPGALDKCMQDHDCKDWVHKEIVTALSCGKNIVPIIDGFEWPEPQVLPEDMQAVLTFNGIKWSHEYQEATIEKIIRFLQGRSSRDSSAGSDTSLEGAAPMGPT
The target of assay [15] is Mitogen-activated protein kinase 7 (Homo sapiens) (UniProt Q13164). As to the kind of experiment: ERK5 transactivation activators in reporter cells, primary screen, cell-based, HTS (AID 1508626;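 active = luciferase signal above three times the same-plate solvent-only control wells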;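 also: luciferase driven by Gal4-ERK5 fusion binding five Gal4 sites before minimal TATA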). The note with it: HeLa Gal4-ERK5 transactivation, 18 h, at 5 µM, stronger effect = higher value.
Chain of Mitogen-activated protein kinase 7 (Homo sapiens) (Q13164 whole entry, looked up, the tested form may be a part): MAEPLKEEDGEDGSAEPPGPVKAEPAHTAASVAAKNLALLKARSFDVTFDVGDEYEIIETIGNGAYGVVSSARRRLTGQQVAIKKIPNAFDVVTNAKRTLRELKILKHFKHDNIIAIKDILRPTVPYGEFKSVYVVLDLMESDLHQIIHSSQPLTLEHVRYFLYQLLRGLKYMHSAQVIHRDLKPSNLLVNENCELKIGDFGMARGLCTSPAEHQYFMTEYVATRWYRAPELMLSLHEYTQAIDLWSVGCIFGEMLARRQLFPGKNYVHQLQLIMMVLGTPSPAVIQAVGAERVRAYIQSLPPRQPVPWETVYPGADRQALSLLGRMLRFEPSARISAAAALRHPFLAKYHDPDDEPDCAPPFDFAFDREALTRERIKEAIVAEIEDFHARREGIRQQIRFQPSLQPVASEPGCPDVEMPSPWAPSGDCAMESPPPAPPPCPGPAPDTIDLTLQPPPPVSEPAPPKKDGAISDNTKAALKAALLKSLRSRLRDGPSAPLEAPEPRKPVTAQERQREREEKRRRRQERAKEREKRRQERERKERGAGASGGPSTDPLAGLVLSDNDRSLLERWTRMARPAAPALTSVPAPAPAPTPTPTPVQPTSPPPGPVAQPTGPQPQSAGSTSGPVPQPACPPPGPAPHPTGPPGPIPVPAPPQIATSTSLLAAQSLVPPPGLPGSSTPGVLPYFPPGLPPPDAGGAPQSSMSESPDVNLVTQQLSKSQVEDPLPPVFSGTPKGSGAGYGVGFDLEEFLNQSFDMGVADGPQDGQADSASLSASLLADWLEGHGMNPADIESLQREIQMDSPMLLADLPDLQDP
The next assay concerns F380Y. As to the kind of experiment: modulators of BK channel variants, profiling panel, selectivity assay, cell-based, U2OS BacMam, thallium flux, beta subunits (AID 1259406).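 Also: initial slope of Thallos dye fluorescence rise after thallium is added; log ratio against the mean of 0.3% DMSO vehicle wells on the same plate.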 The note with it: at 30 µM.
The subject of the next assay is F380Y/beta1. Described as above. The note with it: at 30 µM.
Another assay relates to F380Y/beta2Delta. The description is as above. The note with it: at 30 µM.
Setting [16] is: measured here: epithelial PC-3E GFP cell survival.
The mark [17] stands for this setting: measured here: mesenchymal TEM4-18 mCherry cell survival.
Where [18] appears, read: stronger effect = lower value, cell number ratio, induced over uninduced.
Where [19] appears, read: measured here: relative caspase fold change +Dox/-Dox.
Setting [20] is: measured here: total cells with miR-34 induction, stronger effect = lower value.
[21] abbreviates: measured here: total cells without miR-34 induction.
The mark [22] stands for this setting: MELAS cybrid survival, CellTiter-Glo 48 h, stronger effect = higher value.
[23] abbreviates: Rieske KO mouse fibroblast survival, CellTiter-Glo 72 h.

Chain of 6-phosphogluconate dehydrogenase, decarboxylating (Homo sapiens) (P52209 whole entry, looked up): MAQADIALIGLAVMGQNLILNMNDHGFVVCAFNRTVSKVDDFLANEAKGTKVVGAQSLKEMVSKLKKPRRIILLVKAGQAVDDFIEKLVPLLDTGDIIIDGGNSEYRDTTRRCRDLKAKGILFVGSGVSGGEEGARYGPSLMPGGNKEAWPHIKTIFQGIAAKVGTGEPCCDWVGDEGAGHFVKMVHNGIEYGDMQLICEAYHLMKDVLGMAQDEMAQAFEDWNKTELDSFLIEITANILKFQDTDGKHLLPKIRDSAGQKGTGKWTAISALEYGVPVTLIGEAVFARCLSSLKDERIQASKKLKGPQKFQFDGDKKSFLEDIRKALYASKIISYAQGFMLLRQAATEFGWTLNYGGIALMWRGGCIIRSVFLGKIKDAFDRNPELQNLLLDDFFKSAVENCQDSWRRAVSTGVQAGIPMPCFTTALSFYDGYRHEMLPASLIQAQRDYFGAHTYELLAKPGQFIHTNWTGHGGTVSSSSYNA

Take `OC(CCN1CCCC1)(c1ccccc1)C1CCCCC1` (stereo not drawn): the nuclear beta-catenin stimulation in assay [1] (at 10 µM) was 4.7% (inactive); in [1] (stimulation, at 2 µM) it was 4.9%. Moreover, the insulin secretion stimulation in assay [2] is 6.4% (inactive). Besides, the viability decrease in [3] is -95.6% (inactive). Also, in [4], the tube area decrease is -12.4% (inactive). Also, the GLP1 secretion stimulation in [5] is 3.4% (inactive). Further, in assay [6], the inhibition of viability was 17.1% (inactive). Also, the viability decrease (inhibition) is 22.1% (inactive) in [7] and 10.7% (inactive) in assay [8]. For the same compound, in [9], the inhibition is -21.9% (inactive). For the same compound, the mean signal in assay [10] was 232 (inactive). In addition, the red/green cell ratio (normalised) in assay [11] is 1.05 (inactive). Moreover, the normalised cell number in assay [11] (setting [16]) was determined as 0.98; in [11] (setting [17]) it was 1.03. Further, the fold change is 0.976 (inactive) and 0.849 (inactive) and 0.894 (inactive) in assay [12] (setting [18]); 1.12 and 3.13 and 3.87 in [12] (setting [19]). For the same compound, the cell count in assay [12] (setting [20]) is 10200 and 8600 and 10900; in assay [12] (setting [21]) it was 10400 and 10100 and 12200. In addition, the z-score in assay [13] (setting [22]) is 0.381 (inactive); in [13] (setting [23]), 0.369. For the same compound, the remaining NAD in assay [14] is 10 nM (inactive). In [15], the luciferase signal is 44 AU (inactive). The log fold change Tl+ flux in the assay on F380Y was 0.0696 (inactive); with F380Y/beta1 it was 0.0373 (inactive); with F380Y/beta2Delta, 0.106 (active).
As for `Clc1ccc2c(c1)C(N1CCNCC1)=Nc1ccccc1O2`, the nuclear beta-catenin stimulation in assay [1] (at 10 µM) is 0.3% (inactive); in [1] (stimulation, at 2 µM), -0.6%. Further, the insulin secretion stimulation in assay [2] was 16.5% (inactive). For the same compound, in assay [3], the viability decrease is 46.2% (inactive). The tube area decrease in [4] is -3.9% (inactive). Further, in assay [5], the GLP1 secretion stimulation is 15.3% (inactive). Besides, the inhibition of viability in assay [6] is 57.3% (active). Moreover, the viability decrease (inhibition) in assay [7] was 90% (active); in assay [8], 19.2% (inactive). For the same compound, the inhibition in [9] was -21.3% (inactive). In addition, the mean signal in assay [10] was 211 (inactive). The red/green cell ratio (normalised) in assay [11] was 1.17 (inactive). Also, the normalised cell number in assay [11] (setting [16]) is 0.23; in assay [11] (setting [17]), 0.27. Also, the z-score was -0.224 (inactive) and 0.465 (inactive) in [13] (setting [22]); 0.449 and -0.479 in assay [13] (setting [23]). Further, the remaining NAD in assay [14] was 10 nM (inactive). Also, in assay [15], the luciferase signal is 32 AU (inactive). For the same compound, the results for the log fold change Tl+ flux in the assay on F380Y, in the assay on F380Y/beta1 and in the assay with F380Y/beta2Delta were 0.111 (active), 0.0215 (inactive) and 0.148 (active), respectively.
As for `NC(=O)c1cnccn1`, the nuclear beta-catenin stimulation in assay [1] (at 10 µM) was -0.1% (inactive); in assay [1] (stimulation, at 2 µM), -0.7%. The insulin secretion stimulation in assay [2] is -1.9% (inactive). Also, the viability decrease in assay [3] is 0.65% (inactive). Also, the tube area decrease in assay [4] was 14.5% (inactive). In assay [5], the GLP1 secretion stimulation was 3.1% (inactive). Moreover, the inhibition of viability in [6] is -20.7% (inactive). In addition, the figures for the viability decrease (inhibition) in assay [7] and in assay [8] were -1.8% (inactive) and -1.9% (inactive), respectively. In addition, the inhibition in assay [9] was -8.25% (inactive). Also, in assay [10], the mean signal was 263 (inactive). In assay [11], the red/green cell ratio (normalised) is 1.13 (inactive). The values for the normalised cell number in [11] (setting [16]) and in assay [11] (setting [17]) were 0.91 and 1.03, respectively. The z-score in assay [13] (setting [22]) was -0.184 (inactive) and 0.644 (inactive); in assay [13] (setting [23]), -1 and -0.0443. Also, the remaining NAD in [14] was 10 nM (inactive). The luciferase signal in assay [15] is 48 AU (inactive). Also, the log fold change Tl+ flux with F380Y was -0.0194 (inactive); in the assay with F380Y/beta1, 0.0317 (inactive); in the assay on F380Y/beta2Delta, -0.0799 (active).
Turning to `Cc1cn([C@H]2C[C@H](N=[N+]=[N-])[C@@H](CO)O2)c(=O)[nH]c1=O`, the nuclear beta-catenin stimulation is 1.2% (inactive) in [1] (at 10 µM) and 1.3% in assay [1] (stimulation, at 2 µM). Further, the insulin secretion stimulation in [2] is -1.7% (inactive). Further, the viability decrease in assay [3] is 4.9% (inactive). Moreover, the tube area decrease in assay [4] is 18.1% (inactive). Further, in assay [5], the GLP1 secretion stimulation is -0.1% (inactive). The inhibition of viability in assay [6] is 2.4% (inactive). The viability decrease (inhibition) in assay [7] is -5.4% (inactive); in [8], -4.95% (inactive). For the same compound, the inhibition in assay [9] was 13.6% (inactive). The mean signal in [10] is 236 (inactive). In addition, the red/green cell ratio (normalised) in [11] was 1.03 (inactive). In addition, the results for the normalised cell number in assay [11] (setting [16]) and in [11] (setting [17]) were 1.06 and 1.09, respectively. Also, the z-score in assay [13] (setting [22]) was 1.37 (inactive) and 1.42 (inactive); in assay [13] (setting [23]), 0.0413 and -0.28. Also, in [14], the remaining NAD was 10 nM (inactive). Further, the luciferase signal in assay [15] was 44 AU (inactive). The log fold change Tl+ flux with F380Y was -0.00123 (inactive); with F380Y/beta1, 0.0379 (inactive); in the assay with F380Y/beta2Delta, 0.00186 (inactive).
Regarding `CN(C)CCOC(c1ccc(Cl)cc1)c1ccccn1` (stereo not drawn), the nuclear beta-catenin stimulation in assay [1] (at 10 µM) was 0.9% (inactive); in [1] (stimulation, at 2 µM), 0.3%. Further, the insulin secretion stimulation in assay [2] was 46.5% (active). For the same compound, in [3], the viability decrease is 8.6% (inactive). In assay [4], the tube area decrease was 1.1% (inactive). In addition, in assay [5], the GLP1 secretion stimulation is 6.8% (inactive). Further, in [6], the inhibition of viability was 2.7% (inactive). Also, the viability decrease (inhibition) is 6% (inactive) in assay [7] and -7% (inactive) in assay [8]. For the same compound, the inhibition in assay [9] was 8.32% (inactive). Moreover, the mean signal in [10] is 244 (inactive). Besides, the red/green cell ratio (normalised) in assay [11] was 1.11 (inactive). For the same compound, the results for the normalised cell number in assay [11] (setting [16]) and in assay [11] (setting [17]) were 1.14 and 1.26, respectively. The fold change is 0.98 (inactive) and 0.859 (inactive) and 0.928 (inactive) in assay [12] (setting [18]); 1.31 and 1.4 and 2.86 in [12] (setting [19]). Moreover, the cell count is 9280 and 8230 and 11400 in assay [12] (setting [20]); 9460 and 9580 and 12300 in assay [12] (setting [21]). Further, the z-score is 0.0234 (inactive) in [13] (setting [22]) and -1.05 in assay [13] (setting [23]). The remaining NAD in assay [14] is 10 nM (inactive). For the same compound, in assay [15], the luciferase signal was 88 AU (inactive). The figures for the log fold change Tl+ flux with F380Y, with F380Y/beta1 and in the assay with F380Y/beta2Delta were 0.0898 (inactive), 0.0451 (inactive) and 0.0734 (inactive), respectively.
